In ChEMBL document CHEMBL4513146, “CO-ADD screening of Karazin Kharkiv National University (Ukraine) compounds”:
Entries with a potency or affinity are not part of this list.

Tests used:
Staphylococcus aureus = conditions: Concentration 32 ug.mL-1;; ASSAY_TEST Inhibition of Bacterial Growth; detection method Absorption (OD600); MEDIA CAMHB; plate type 384well; NBS; CORNING #3640; time 18 hr
Escherichia coli = conditions: Concentration 32 ug.mL-1;; ASSAY_TEST Inhibition of Bacterial Growth; detection method Absorption (OD600); MEDIA CAMHB; plate type 384well; NBS; CORNING #3640; time 18 hr

SMILES	Inhibition (Staphylococcus aureus)	Inhibition (Escherichia coli)
COc1cccc(CNC(=O)CCc2nnc3ccc(-c4ccc(C)cc4)nn23)c1	16.4%	-0.37%
Cc1cccc(C)c1NC(=O)Cn1c(=O)c2nnc(C(C)C)n2c2ccccc21	9.36%	1.82%
COc1ccc(NC(=O)Cn2nc3c(Sc4ccccc4)nccn3c2=O)cc1Cl	-4.6%	-4.12%
COc1ccc(-c2cc3c4nnc(SCC(=O)NCc5ccccc5Cl)n4ccn3n2)cc1	-4.22%	-7.58%
Cc1nnc2ccc(S(=O)(=O)N(Cc3cccc(Cl)c3)c3ccc(F)cc3)cn12	3.62%	-8.44%
CC(C)c1nnc2c(SCC(=O)Nc3ccc(F)cc3F)nc3ccccc3n12	6.8%	1.07%
Cc1ccc(Cn2nc3c(=O)n(-c4cccc(Cl)c4C)ccn3c2=O)cc1	8.26%	-3.14%
Cc1ccc(NC(=O)Cn2nc3c(N4CCCC4)nccn3c2=O)cc1Cl	3.49%	-0.46%
Cc1nnc2ccc(S(=O)(=O)N(Cc3cccc(F)c3)c3cccc(F)c3)cn12	-4.62%	-13.2%
Cc1cccc(Sc2nc3ccccc3n3c(=O)n(CC(=O)Nc4c(C)cc(C)cc4C)nc23)c1	8.94%	-2.19%
Cc1ccccc1Cn1nc2c(=O)n(-c3ccc(Br)cc3)ccn2c1=O	4.33%	1.73%
CCCc1nnc2c(=O)n(CC(=O)Nc3ccc4c(c3)OCCO4)c3ccccc3n12	2.35%	-7.37%
CC(C)c1nnc2c(SCC(=O)Nc3ccc(Br)cc3F)nc3ccccc3n12	6.04%	-1.36%
Cc1ccc(Oc2nccn3c(=O)n(CC(=O)Nc4ccc(F)cc4F)nc23)cc1	19.59%	-0.38%
Cc1cc(C)cc(N(Cc2ccccc2)S(=O)(=O)c2cccn3cnnc23)c1	-25.73%	-13.66%
Cc1ccc(-c2ccc3nn(CC(=O)Nc4ccc(C#N)cc4)c(=O)n3n2)cc1C	8.65%	0.46%
Cc1ccc(Oc2nccn3c(=O)n(CC(=O)Nc4ccc(Cl)cc4F)nc23)cc1	5.22%	-5.2%
CCOc1ccc(NC(=O)Cn2c(=O)c3nnc(C(C)C)n3c3ccccc32)cc1	13.61%	5.76%
O=C(Cn1nc2c(N3CCOCC3)nccn2c1=O)NCc1ccc(C(F)(F)F)cc1	3.92%	-9.55%
O=c1n(Cc2ccc3c(c2)OCO3)nc2c(S(=O)(=O)N3CCCCC3)cccn12	10.75%	1.46%
COC(=O)c1ccccc1NC(=O)Cn1nc2c(Oc3ccc(C)cc3)nccn2c1=O	-0.21%	-6.37%
Cc1nnc2c(SCC(=O)Nc3ccc(C#N)cc3)nc3ccccc3n12	-1.63%	-2.61%
COc1cccc(NC(=O)Cn2c(=O)c3nnc(C(C)C)n3c3ccccc32)c1	22.3%	0.77%
COC(=O)c1ccc(NC(=O)Cn2nc3ccc(C(=O)NCc4ccccc4)cn3c2=O)cc1	12.92%	-2.38%

SMILES	Inhibition (Staphylococcus aureus)	Inhibition (Escherichia coli)
CCc1cccc(NC(=O)Cn2nc3ccc(SC(C)(C)C)nn3c2=O)c1	9.57%	-1.32%
Cc1ccc(CN(c2cc(C)cc(C)c2)S(=O)(=O)c2cccn3c(C)nnc23)cc1	31.07%	-7.16%
CCc1ccc(NC(=O)Cn2nc3cc(C)nc(Nc4ccc(C)c(F)c4)n3c2=O)cc1	-14.67%	-1.11%
Cc1ccc(NC(=O)Cn2nc3c(N4CCOCC4)nccn3c2=O)cc1Cl	10.97%	1.83%
Cc1cc2nn(CC(=O)Nc3cc(F)ccc3F)c(=O)n2c(Nc2ccc(F)c(C)c2)n1	-14.31%	0.42%
CCc1ccc(N(Cc2ccccc2)S(=O)(=O)c2cccn3c(CC)nnc23)cc1	13.69%	-0.95%
COc1ccc(CNC(=O)CSc2nnc3c4cc(-c5ccc(OC)cc5)nn4ccn23)cc1	4.43%	0.23%
COc1ccc(NC(=O)Cn2nc3nc(Nc4ccc(F)cc4)ccn3c2=O)cc1Cl	5.78%	-9.75%
O=c1c2nn(Cc3cccc(F)c3)c(=O)n2ccn1-c1ccccc1	-1.92%	-7.67%
COc1ccc(-c2cc3c4nn(CC(=O)Nc5cc(Cl)ccc5C)c(=O)n4ccn3n2)cc1	5.04%	1.53%
Cc1nnc2c(SCC(=O)Nc3cccc(Br)c3)nc3ccccc3n12	-13.66%	-1.77%
Cc1ccc(C(=O)C(C)Sc2nnc3c(=O)n(-c4ccc(F)c(F)c4)ccn23)cc1C (centres undefined)	19.73%	1.41%
CC1CC(C)CN(c2nccn3c(=O)n(CC(=O)Nc4cccc(C(F)(F)F)c4)nc23)C1 (centres undefined)	16.31%	0.9%
CC(C)c1ccc(N(Cc2cccc(Cl)c2)S(=O)(=O)c2cccn3cnnc23)cc1	-3.13%	-8.14%
C=Cc1ccc(CN(c2ccc(Cl)cc2)S(=O)(=O)c2cccn3c(C)nnc23)cc1	6.06%	-3.28%
COC(=O)c1ccc(NC(=O)CSc2nnc3ccc(C(=O)Nc4cccc(F)c4)cn23)cc1	19.46%	-0.45%
O=c1n(Cc2ccc3c(c2)OCO3)nc2ccc(-c3ccccc3)nn12	12.41%	-0.49%
COC(=O)c1ccc(NC(=O)Cn2nc3c(Oc4cccc(OC)c4)nccn3c2=O)cc1	10.83%	-2.01%
Cc1c(Cl)cccc1-n1ccn2c(=O)n(Cc3cccc(F)c3)nc2c1=O	9.54%	-6.71%
O=C(Cn1nc2c(Oc3ccccc3)nccn2c1=O)Nc1ccc(F)cc1F	6.01%	-8.04%
CCc1nnc2c(SCC(=O)Nc3cc(Cl)ccc3C)nc3ccccc3n12	13.83%	-0.41%
COc1ccccc1-n1ccn2c(SCC(=O)Nc3ccc(C)cc3Cl)nnc2c1=O	8.71%	-9.42%
Cc1ccc(CNC(=O)Cn2nc3c(SC4CCCCC4)nccn3c2=O)cc1	7.11%	-3.86%
CCCCOc1ccc(-c2cc3c4nnc(SCC(=O)Nc5ccccc5Cl)n4ccn3n2)cc1	3.41%	-3.41%

SMILES	Inhibition (Staphylococcus aureus)	Inhibition (Escherichia coli)
O=C(Cn1nc2c(Oc3ccccc3)nc3ccccc3n2c1=O)Nc1ccc2c(c1)OCO2	13.59%	2.6%
COc1ccc(NC(=O)Cn2nc3c4cc(-c5ccc(F)cc5)nn4ccn3c2=O)c(OC)c1	8.82%	-0.75%
COc1ccc(NC(=O)Cn2nc3ccc(SCc4ccc(Cl)cc4)nn3c2=O)cc1	-5.92%	-10.26%
CCOc1ccc(C(=O)CSc2nnc3c(=O)n(-c4ccc(OCC)cc4)ccn23)cc1	18.9%	1.24%
Cc1ccc(-c2cc3c4nn(CC(=O)Nc5ccccc5Cl)c(=O)n4ccn3n2)cc1	2.52%	-6.02%
COc1cccc(CSc2nnc3c(=O)n(-c4ccc(Br)cc4)ccn23)c1	20.73%	-1.68%
COc1cccc(-n2ccn3c(SCC(=O)Nc4cc(Cl)ccc4OC)nnc3c2=O)c1	8.75%	-1.77%
Cc1nnc2c(=S)[nH]c3ccccc3n12	19.6%	10.5%
Cc1ccc(Sc2nccn3c(=O)n(CC(=O)Nc4cccc(Cl)c4)nc23)c(C)c1	9.86%	-3.61%
CCc1nnc2c(SCC(=O)NCc3ccccc3Cl)nc3ccccc3n12	4.41%	-6.59%
COc1cccc(CN(c2ccc(C)c(F)c2)S(=O)(=O)c2ccc3nncn3c2)c1	-7.58%	-16.33%
Cc1nnc2ccc(S(=O)(=O)N(Cc3ccc(Cl)cc3)c3cccc(F)c3)cn12	2.65%	-4.46%
COC(=O)c1ccccc1NC(=O)Cn1nc2c(SC3CCCCC3)nccn2c1=O	-10.07%	-11.96%
Cc1ccc(NC(=O)Cn2nc3c4cc(-c5ccc(Cl)cc5)nn4ccn3c2=O)cc1C	10.49%	3.51%
Cc1nnc2ccc(S(=O)(=O)N(Cc3cc(F)cc(F)c3)c3ccccc3)cn12	12.61%	-1.77%
Cc1ccc(C)c(C(=O)CSc2nnc3c(=O)n(-c4ccc(F)c(F)c4)ccn23)c1	18.46%	1.4%
CCOc1ccccc1NC(=O)Cn1nc2c(Sc3ccc(C)cc3C)nccn2c1=O	2.42%	0%
COc1cccc(Oc2nccn3c(=O)n(CC(=O)Nc4cc(F)ccc4F)nc23)c1	10.86%	-7.76%
Cc1ccc(NC(=O)CSc2nc3ccccc3n3cnnc23)c(C)c1	-8.66%	-6.3%
Cc1nnc2ccc(S(=O)(=O)N(Cc3ccc(F)cc3)c3cc(F)cc(F)c3)cn12	4.18%	-6.59%
Cc1cccc(NC(=O)CSc2nnc3ccc(C(=O)Nc4cccc(F)c4)cn23)c1	8.5%	-1.74%
COc1ccc(NC(=O)Cn2nc3c4cc(-c5ccc(C)cc5)nn4ccn3c2=O)cc1	-5.75%	-1.43%
CCc1nnc2c(=O)n(CC(=O)Nc3ccc(C#N)cc3)c3ccccc3n12	12.29%	-5.97%
CCCn1c(=O)c2sccc2n2c(=O)n(Cc3ccc(Cl)cc3)nc12	1.51%	-6.17%
